Experimental data from article PMC11006913.
Substitutions are numbered along the chain they refer to.

Tests used:
Assay in all cases: PBM; 200 nM protein, PBS
Conditions in all cases: dsDNA, one strand shown
[1] = molecular target: CRX (Homo sapiens, UniProt O43186 26-111)
[2] = molecular target: CRX (Homo sapiens, UniProt O43186 26-111, E42D)
[3] = molecular target: CRX (Homo sapiens, UniProt O43186 26-111, R41L)
[4] = molecular target: T1, SIX6 (Homo sapiens, UniProt O95475 114-200, L167I)
T1 sequence: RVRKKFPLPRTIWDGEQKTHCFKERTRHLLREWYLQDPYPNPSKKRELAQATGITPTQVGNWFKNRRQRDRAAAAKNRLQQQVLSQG

[5] = molecular target: T2, SIX6 (Homo sapiens, UniProt O95475 114-200, L143V)
T2 sequence: T1 sequence with L30V, I54L

[6] = molecular target: T3, SIX6 (Homo sapiens, UniProt O95475 114-200, T165P)
T3 sequence: T1 sequence with T52P, I54L

[7] = molecular target: T4, SIX6 (Homo sapiens, UniProt O95475 114-200, L167M)
T4 sequence: T1 sequence with I54M

[8] = molecular target: T5, SIX6 (Homo sapiens, UniProt O95475 114-200, L143M)
T5 sequence: T1 sequence with L30M, I54L

[9] = molecular target: T6, SIX6 (Homo sapiens, UniProt O95475 114-200, T165G)
T6 sequence: T1 sequence with T52G, I54L

[10] = molecular target: T7, SIX6 (Homo sapiens, UniProt O95475 114-200, T139Q)
T7 sequence: T1 sequence with T26Q, I54L

[11] = molecular target: T8, SIX6 (Homo sapiens, UniProt O95475 114-200, L167V)
T8 sequence: T1 sequence with I54V

[12] = molecular target: T9, SIX6 (Homo sapiens, UniProt O95475 114-200, T165I)
T9 sequence: T1 sequence with T52I, I54L

[13] = molecular target: NKX3-2 (Homo sapiens, UniProt P78367 192-278, P234S)
Sequence of NKX3-2 (Homo sapiens, UniProt P78367 192-278, P234S) (P78367 192-278 P234S): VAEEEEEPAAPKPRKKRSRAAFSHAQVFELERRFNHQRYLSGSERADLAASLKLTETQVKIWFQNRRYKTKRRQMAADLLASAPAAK

[14] = molecular target: NKX3-2 (Homo sapiens, UniProt P78367 192-278)
Sequence of NKX3-2 (Homo sapiens, UniProt P78367 192-278) (P78367 192-278): as the sequence (P78367 192-278 P234S) above, with S43P counted along it

[15] = molecular target: T10, NKX2-4 (Homo sapiens, UniProt Q9H2Z4 175-261, P217L)
T10 sequence: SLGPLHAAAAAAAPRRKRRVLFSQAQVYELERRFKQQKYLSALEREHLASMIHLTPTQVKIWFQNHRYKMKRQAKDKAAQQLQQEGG

[16] = molecular target: T11, NKX2-6 (Homo sapiens, UniProt A6NCS4 118-204)
T11 sequence: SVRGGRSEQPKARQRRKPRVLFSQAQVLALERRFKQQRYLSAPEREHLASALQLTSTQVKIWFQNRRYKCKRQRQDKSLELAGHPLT

[17] = molecular target: T12, NKX2-6 (Homo sapiens, UniProt A6NCS4 118-204, F151L)
T12 sequence: T11 sequence with F34L

[18] = molecular target: HOXB9 (Homo sapiens, UniProt P17482 171-250)
Sequence of HOXB9 (Homo sapiens, UniProt P17482 171-250) (P17482 171-250): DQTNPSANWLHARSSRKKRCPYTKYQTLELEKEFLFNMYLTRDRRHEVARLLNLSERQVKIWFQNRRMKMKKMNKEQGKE

[19] = molecular target: HOXB9 (Homo sapiens, UniProt P17482 171-250, R186Q)
Sequence of HOXB9 (Homo sapiens, UniProt P17482 171-250, R186Q) (P17482 171-250 R186Q): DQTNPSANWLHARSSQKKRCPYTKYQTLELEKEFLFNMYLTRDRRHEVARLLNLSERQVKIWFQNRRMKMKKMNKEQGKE

[20] = molecular target: HOXC10 (Homo sapiens, UniProt Q9NYD6 254-340, K271E)
Sequence of HOXC10 (Q9NYD6 254-340 K271E): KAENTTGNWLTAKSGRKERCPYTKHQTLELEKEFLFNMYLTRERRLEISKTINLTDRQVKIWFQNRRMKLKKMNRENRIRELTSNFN

Sequence of CRX (Homo sapiens, UniProt O43186 26-111, E42D) (O43186 26-111 E42D): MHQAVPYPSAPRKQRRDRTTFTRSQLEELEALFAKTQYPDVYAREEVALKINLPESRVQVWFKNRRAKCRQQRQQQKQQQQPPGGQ
Sequence of CRX (Homo sapiens, UniProt O43186 26-111, R41L) (O43186 26-111 R41L): as the sequence (O43186 26-111 E42D) above, with R16L, D17E counted along it
Sequence of CRX (Homo sapiens, UniProt O43186 26-111) (O43186 26-111): as the sequence (O43186 26-111 E42D) above, with D17E counted along it

With AGGCCCGC the binding signal [1] was 8.17 upbm affinity estimate (log intensity, higher = more binding, comparable within an allelic series), the binding signal [2] was 8.1 upbm affinity estimate (log intensity, higher = more binding, comparable within an allelic series) and the binding signal [3] was 8.27 upbm affinity estimate (log intensity, higher = more binding, comparable within an allelic series).
CAGGCGCC was tested, and the binding signal [4] was 8.87 upbm affinity estimate (log intensity, higher = more binding, comparable within an allelic series), the binding signal [5] was 8.82 upbm affinity estimate (log intensity, higher = more binding, comparable within an allelic series) and the binding signal [6] was 8.98 upbm affinity estimate (log intensity, higher = more binding, comparable within an allelic series). The binding signal [7] was 8.93 upbm affinity estimate (log intensity, higher = more binding, comparable within an allelic series), the binding signal [8] was 8.82 upbm affinity estimate (log intensity, higher = more binding, comparable within an allelic series) and the binding signal [9] was 8.8 upbm affinity estimate (log intensity, higher = more binding, comparable within an allelic series). For the same sequence, the binding signal [10] was 8.84 upbm affinity estimate (log intensity, higher = more binding, comparable within an allelic series), the binding signal [11] was 8.89 upbm affinity estimate (log intensity, higher = more binding, comparable within an allelic series) and the binding signal [12] was 8.87 upbm affinity estimate (log intensity, higher = more binding, comparable within an allelic series).
With CCGCCCCC the binding signal [13] was 10.4 upbm affinity estimate (log intensity, higher = more binding, comparable within an allelic series) and the binding signal [14] was 10.4 upbm affinity estimate (log intensity, higher = more binding, comparable within an allelic series).
GAGCTGGC was tested, and the binding signal [15] was 9.65 upbm affinity estimate (log intensity, higher = more binding, comparable within an allelic series).
With CGCGTAGC the binding signal [4] was 9.05 upbm affinity estimate (log intensity, higher = more binding, comparable within an allelic series), the binding signal [5] was 8.9 upbm affinity estimate (log intensity, higher = more binding, comparable within an allelic series) and the binding signal [6] was 9.03 upbm affinity estimate (log intensity, higher = more binding, comparable within an allelic series). For the same sequence, the binding signal [7] was 8.94 upbm affinity estimate (log intensity, higher = more binding, comparable within an allelic series), the binding signal [8] was 8.94 upbm affinity estimate (log intensity, higher = more binding, comparable within an allelic series) and the binding signal [9] was 9.13 upbm affinity estimate (log intensity, higher = more binding, comparable within an allelic series). For the same sequence, the binding signal [10] was 9.19 upbm affinity estimate (log intensity, higher = more binding, comparable within an allelic series), the binding signal [11] was 8.99 upbm affinity estimate (log intensity, higher = more binding, comparable within an allelic series) and the binding signal [12] was 8.98 upbm affinity estimate (log intensity, higher = more binding, comparable within an allelic series).
GCCAGCCC was tested, and the binding signal [4] was 8.95 upbm affinity estimate (log intensity, higher = more binding, comparable within an allelic series), the binding signal [5] was 8.86 upbm affinity estimate (log intensity, higher = more binding, comparable within an allelic series) and the binding signal [6] was 8.85 upbm affinity estimate (log intensity, higher = more binding, comparable within an allelic series). The binding signal [7] was 9.06 upbm affinity estimate (log intensity, higher = more binding, comparable within an allelic series), the binding signal [8] was 9.06 upbm affinity estimate (log intensity, higher = more binding, comparable within an allelic series) and the binding signal [9] was 9.06 upbm affinity estimate (log intensity, higher = more binding, comparable within an allelic series). For the same sequence, the binding signal [10] was 9.07 upbm affinity estimate (log intensity, higher = more binding, comparable within an allelic series), the binding signal [11] was 8.96 upbm affinity estimate (log intensity, higher = more binding, comparable within an allelic series) and the binding signal [12] was 9.01 upbm affinity estimate (log intensity, higher = more binding, comparable within an allelic series).
For GTCCTGCA, the binding signal [16] was 9.59 upbm affinity estimate (log intensity, higher = more binding, comparable within an allelic series) and the binding signal [17] was 9.4 upbm affinity estimate (log intensity, higher = more binding, comparable within an allelic series).
With ATAATTGC the binding signal [18] was 11.7 upbm affinity estimate (log intensity, higher = more binding, comparable within an allelic series) and the binding signal [19] was 11.5 upbm affinity estimate (log intensity, higher = more binding, comparable within an allelic series).
For GCAGGCGC, the binding signal [20] was 9.87 upbm affinity estimate (log intensity, higher = more binding, comparable within an allelic series).
For CGGCTAGC, the binding signal [20] was 10 upbm affinity estimate (log intensity, higher = more binding, comparable within an allelic series).
CGCCTAGC was tested, and the binding signal [13] was 10.6 upbm affinity estimate (log intensity, higher = more binding, comparable within an allelic series) and the binding signal [14] was 10.6 upbm affinity estimate (log intensity, higher = more binding, comparable within an allelic series).
AGAGGACC was tested, and the binding signal [13] was 11.8 upbm affinity estimate (log intensity, higher = more binding, comparable within an allelic series) and the binding signal [14] was 11.8 upbm affinity estimate (log intensity, higher = more binding, comparable within an allelic series).
For AGAGCTCT, the binding signal [20] was 10.1 upbm affinity estimate (log intensity, higher = more binding, comparable within an allelic series).
In the case of CAGCTCGG, the binding signal [16] is reported as 8.88 upbm affinity estimate (log intensity, higher = more binding, comparable within an allelic series) and the binding signal [17] is reported as 9.23 upbm affinity estimate (log intensity, higher = more binding, comparable within an allelic series).
For CACCCGGC, the binding signal [16] was 9.18 upbm affinity estimate (log intensity, higher = more binding, comparable within an allelic series) and the binding signal [17] was 9.14 upbm affinity estimate (log intensity, higher = more binding, comparable within an allelic series).
For CTGCCAGC, the binding signal [16] was 9.39 upbm affinity estimate (log intensity, higher = more binding, comparable within an allelic series) and the binding signal [17] was 9.37 upbm affinity estimate (log intensity, higher = more binding, comparable within an allelic series).
